# Screening results from PubChem BioAssay.
# D1 agonist: Allosteric Agonists of the Human D1 Dopamine Receptor: qHTS; D(1A) dopamine receptor (Homo sapiens), P21728; HEK293 T-REx D1 cells, calcium flux, agonist mode; activation, % at 2 µM; 360,000 tested, 1% active; AID 504660, 2011; also: 0% is about no effect
#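 Tetracycline-induced HEK293 TREx D1 cells, force-coupled to calcium signalling, were dye-loaded with a no-wash calcium kit. Compound was pin-added after a 10 s baseline. Fluorescence was read kinetically at 1 cycle/s for 180 s, with calcium rises flagged as agonism.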
# Epigenetic reg: Quantitative High-Throughput Screen for Regulators of Epigenetic Control | murine LDR cells, GFP reporter derepression, 30 h | Potency, µM (highest dose often 53.9 µM), without a hit: at the highest dose GFP activation, hits mostly activators | 280,000 tested, 0.2% active | AID 1865, 2009; active = well fitted activation curve with a large enough effect; inconclusive = small, poorly fitted or top-dose-only effect; also: potency is read from the fitted curve at half-maximal effect; % of control where 0% means no effect; nearly all actives have a fitted effect of over 60% in size
#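 Readout is the number of GFP-expressing murine LDR cells, counted by cytometry following washing. Cells were treated with compound for 30 h at 37 C; the stably integrated CMV-GFP locus is normally silent.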
# D1 antagonist: Antagonist of Human D 1 Dopamine Receptor: qHTS. HEK293 TREx D1 cells, calcium flux, dopamine EC80; active compounds read low. AID 504652, 2011. activity change, negative = inhibition, % at 10 µM. 360,000 tested, 3.2% active; in the data active = activity change below about -30%; also: % is scaled to controls: 0 for no effect and ±100 for the full control effect
#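 Tetracycline-induced HEK293 T-REx cells with force-coupled D1 receptor were loaded with a no-wash calcium dye. Compound was added after a 10 s baseline and read kinetically for 180 s; EC80 dopamine was then added and calcium flux followed another 180 s.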
# TRHR enhancer: qHTS for Small Molecule Agonists and Allosteric Enhancers of Human TRH Receptor: Primary Screen for Enhancers. Thyrotropin-releasing hormone receptor (Homo sapiens), P34981. TRHR cells, fluo-8 calcium fluorescence, EC20 TRH enhancement. enhancement, % at 2 µM. 360,000 tested, 0.66% active. AID 493056, 2011; in the data active = enhancement above about 30%; also: 0% is about no effect
# Target sequence (P34981 whole entry, looked up): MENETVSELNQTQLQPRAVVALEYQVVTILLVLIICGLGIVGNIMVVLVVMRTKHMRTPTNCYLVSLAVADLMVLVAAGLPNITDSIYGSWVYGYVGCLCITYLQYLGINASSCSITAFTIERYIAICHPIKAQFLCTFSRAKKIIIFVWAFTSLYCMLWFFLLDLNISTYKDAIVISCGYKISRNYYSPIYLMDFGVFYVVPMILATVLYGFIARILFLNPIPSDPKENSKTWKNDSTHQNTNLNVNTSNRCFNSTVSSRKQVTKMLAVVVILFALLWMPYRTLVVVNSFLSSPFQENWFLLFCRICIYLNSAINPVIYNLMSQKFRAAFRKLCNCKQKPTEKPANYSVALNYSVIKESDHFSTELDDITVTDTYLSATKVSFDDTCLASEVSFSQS
#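 TRHR-expressing cells loaded with fluo-8 calcium dye were read kinetically (ex 480/em 530) during compound addition, then stimulated with an EC20 of TRH (10 nM final). Enhancement of the Gq-mediated intracellular calcium response was scored.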
# TRHR agonist: qHTS for Small Molecule Agonists and Allosteric Enhancers of Human TRH Receptor: Primary Screen for Agonists | TRHR cells, calcium flux fluo-8, FDSS agonist mode | activation, % at 2 µM | 360,000 tested, 0.18% active | AID 493084, 2011; also: 0% is about no effect
#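 Steps: seed TRHR cells overnight; add fluo-8 no-wash Ca dye, RT 30 min–1.5 h; record 10 s baseline; pin-transfer compounds; monitor fluorescence 1 cycle/s for the agonist window. Calcium increases flag candidate agonists.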
# D1 PAM: Potentiators of Human D1 Dopamine Receptor: qHTS; HEK293 TREx D1 cells, calcium flux, dopamine EC20 potentiation; D(1A) dopamine receptor (Homo sapiens), P21728; AID 504651, 2011; potentiation, % at 10 µM; 360,000 tested, 0.036% active; in the data active = potentiation above about 30%; also: 0% is about no effect
# Starred values were filed as active, the others as inactive; u = inconclusive; x = no result given; ! = not active in a repeat; [ ] = dose if it differs, or a comment. Only some compounds are listed: those with a hit (about 4.6% of all), similar ones and a draw of the others. Rule as the data show it, unless noted: active = activation above about 30%; inactive = the rest.
SMILES,D1 agonist,Epigenetic reg,D1 antagonist,TRHR enhancer,TRHR agonist,D1 PAM
CCOC(=O)c1ccc(N=c2sc(C(=O)OC)cc(=O)n2Cc2ccco2)cc1,4.2,-1.0%,-12.2,5.1,0.1,-3.5
CCOc1ccc2c(c1)c(=O)c(C(=O)c1ccc(C)cc1)cn2Cc1ccccc1OC,8.4,0.8%,-2.7,-6.6,0.6,-0.9
O=C(NCCCNC(=O)c1cccs1)c1cccs1,-0.1,3.2%,-9.2,-4.5,-0.8,-5.0
O=C(Nc1ccc(OC(F)(F)F)cc1)C1CC(c2ccc(F)cc2)=NO1 (centres undefined),7.7,-3.1%,-35.3*,-4.9,-0.4,-3.3
COc1ccccc1NC(=O)Cn1c(=O)c(CNc2ccccc2)cc2cc(OC)c(OC)cc21,68.6*,-4.7%,1.6,3.1,-0.6,-1.7
O=c1c(S(=O)(=O)c2ccccc2)cn(Cc2ccc(F)cc2)c2cc(N3CCCCC3)c(F)cc12,2.0,0.0%,-44.2*,-2.7,-0.5,-1.1
CCOC(=O)c1ccc(NC(=O)c2c(N3CCCC3=O)c3cc(OC)ccc3n2C)cc1,0.9,4.8%,-0.9,-1.2,0.5,-0.6
N#Cc1ccccc1COC(=O)c1ccc2c(c1)OCO2,3.3,x,-41.5*,2.5,-0.1,-1.6
O=C(O)Cc1sc(Nc2ccccc2)nc1-c1ccccc1,-1.3,-1.1%,-2.2,3.1,0.1,-1.7
CN1CCN(C(=O)c2ccc(Cl)cc2)CC1,0.4,x,-5.0,33.5*,-0.6,-4.8
Nn1c(SCC(=O)N2CCc3ccccc3C2)nnc1-c1cccs1,-0.1,-1.8%,20.3,3.1,-0.7,-0.6
O=C(NCc1ccncc1)c1c(F)c(F)c(F)c(F)c1F,4.6,-2.9%,-17.6,3.2,0.8,1.3
Cc1c(C(=O)N(C)C)sc2c1c(=O)n(-c1ccc(Cl)c(Cl)c1)c(=O)n2Cc1ccc(F)cc1,5.2,0.0%,0.7,-2.0,0.3,-3.5
C=C(C)[C@H]1CC[C@]2(C(=O)O)CC[C@]3(C)[C@@H](CC[C@H]4[C@@]5(C)CC[C@@H](O)C(C)(C)[C@@H]5CC[C@@]43C)[C@H]12,x,2.4%[16.9 µM],x,x,x,x
CCN1CCOC(=O)C1CC(=O)Nc1ccc(C(C)=O)cc1 (centres undefined),0.9,3.2%,-3.7,1.3,-4.1,2.0
Cc1ccc2nc(N3C(=O)C(O)=C(C(=O)c4ccc(C)o4)C3c3cccc(O)c3)sc2c1 (centres undefined),3.9,0.9%,-35.4*,-2.1,1.4,-3.7
CC(=O)c1cn(CCOc2cc(C)ccc2C)c2ccccc12,11.6,x,-13.8,-13.0,-0.3,-9.7
CN(C)c1ccc(/C=C/C(=O)c2ccc3c(c2)OCO3)cc1,455.1*,x,4.5,23.5,121.4*,-0.9
NCC1OC(O[C@@H]2[C@H](O)[C@@H](OC3C(O)C(N)CC(N)C3OC3OC(CO)C(O)C(O)C3N)O[C@@H]2CO)C(N)C(O)C1O (some centres undefined),x,-0.2%,x,x,x,x
CCS(=O)(=O)CCn1c([N+](=O)[O-])cnc1C,0.0,-1.0%,-18.4,37.5*,0.4,2.4
COc1ccc2nc(N3C(=O)CNC3=S)sc2c1,0.2,u,-40.5*,5.8,0.3,-9.6
CC(O)CN(C)CC/C=C1/c2ccccc2CSc2ccccc21 (centres undefined),30.3*,1.0%,-71.5*,-0.6,2.4,-10.8
CCCC[n+]1ccn(-c2nc3ccccc3nc2[N-]S(=O)(=O)c2ccccc2)c1,0.0,-0.3%,9.3,0.4,0.3,-3.4
COc1ccc(/C=C/C(=O)OCC(=O)Nc2cc(S(=O)(=O)N(C)C)ccc2Cl)cc1,8.2,-1.7%,-34.2*,-2.0,0.3,-11.1
CCN(CC)c1ccc(/C=C(\C#N)C(N)=O)cc1,14.1,0.1%,7.8,3.0,4.5,-1.9
SMILES,D1 agonist,Epigenetic reg,D1 antagonist,TRHR enhancer,TRHR agonist,D1 PAM
CC(C)N=Cc1c(O)[nH]c2ccccc12,-0.3,-0.5%,x,9.4,-0.1,-3.4
CCOC(=O)c1sc(NC(=O)c2cccc(S(=O)(=O)N3CCc4ccccc43)c2)c(C#N)c1C,19.9,0.0%,-32.0*,-2.0,2.1,-10.6
Cn1c(=O)c2c(-c3ccccc3)n3c4ccccc4nc(-c4ccccc4)c3c2n(C)c1=O,1.0,-1.0%,3.6,4.6,-0.8,-4.9
COc1ccc(CCNC(=O)c2cnc3ccc(C)cn3c2=O)cc1,-0.2,1.4%,8.8,-2.7,-0.6,0.3
COc1ccc(N(CC(=O)Nc2cc(C)ccc2C)S(=O)(=O)c2ccc(OC)c(OC)c2)cc1,3.6,0.0%,2.5,2.4,-0.3,-3.6
CCCN1C(=O)/C(=C/C=C2\N(CC)c3ccccc3C2(C)C)SC1=S,63.4*,3.16µM*,-0.1,1.3,23.7,-2.0
CCCN(CCC)CCCNC(=O)Cn1ncn2c(cc3sc(CC)cc32)c1=O,-1.4,0.8%,4.6,-1.3,0.0,-0.6
COc1ccc(Nc2nc(NN)nc(Nc3ccc(OC)cc3)n2)cc1,2.0,x,-30.7*,-7.1,-0.6,-2.1
CC(=O)Nc1cccc(NC(=O)c2ccc(COc3ccccc3)cc2)c1,36.1*,x,6.3,19.7,-1.9,x
O=C(Cc1ccccc1)N1CCc2ccccc21,1.7,-0.7%,-1.8,0.8,-0.8,5.2
COc1ccccc1-c1noc2ncnc(Nc3cccc(C)c3C)c12,2.4,x,-32.0*,-5.7,-0.9,-6.2
CCc1nc(N)c(C#N)c(-c2ccc(OC)c(OC)c2)c1C,0.5,1.2%,-15.9,19.7,-0.6,0.5
COCCn1c(SCC(=O)N2CCCC2)nnc1C(C)C,2.3,0.0%,-10.0,4.5,0.4,1.8
CN(C)c1nc(N)nc(CSc2nnnn2-c2ccc(F)cc2)n1,4.4,0.0%,6.8,38.0*,0.0,-3.0
CCc1cccc(C)c1NC(=O)CCn1c(=O)c2cccn2c2ccccc21,14.7,0.8%,-12.7,10.8,0.1,1.3
Cn1cc(CN2CCCC(C(=O)Nc3cccc(-c4cc5ccccc5[nH]4)c3)C2)cn1 (centres undefined),11.7,x,-18.6,2.8,1.4,-8.5
CC(C)n1cc(CN2CCCC(C(=O)Nc3cccc(-c4cc5ccccc5[nH]4)c3)C2)cn1 (centres undefined),30.4*,x,-30.6*,-0.1,1.1,-15.1
O=C(NNC(=S)NCc1ccc(Cl)cc1)c1cccnc1,2.7,x,-35.2*,-3.5,0.3,-1.2
